p53ts 39C kill = p53ts cell cytotoxicity, nonpermissive temperature. H1299-p53A138V viability at 39C, ATP luminescence, 24 h. Potency, µM (series often up to 46.1 µM), without a hit: top-dose activity change, negative = cell killing, actives largely listed as cytotoxic. actives 1.5% (n = 130,000). AID 902; note: % is set by controls: 0 for no effect and ±100 for the full control effect; nearly all actives have a fitted effect of over 55% in size
Tau filament bind = binders of human tau filaments. recombinant tau filaments, thioflavin S fluorescence, 15 h; filaments grown with octadecylsulfate alongside compound. Potency, µM (doses to about 57.1 µM), without a hit: top-dose activity change, negative = inhibition. actives 2% (n = 71,000);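 note: % is set by controls: 0 for no effect and ±100 for the full control effect; actives lower thioflavin S fluorescence by blocking filaments or displacing dye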
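His-tagged recombinant human tau (exons 2, 3, 10; 1 uM final) fibrillized with 30 uM sodium octadecylsulfate, 15 h at 37 C, in pH 7.4 HEPES buffer with 10 uM thioflavine S and 5 mM DTT. Reduced ThS fluorescence (450/510 nm) marks activity.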
FLuc inh = inhibitors of firefly luciferase; actives 2.2% (n = 72,000); purified firefly luciferase, luminescence, 8 min; Potency, µM (doses to about 57.1 µM), for inactives: at the top dose activity change, negative = inhibition, hits mostly inhibitors; note: % is set by controls: 0 for no effect and ±100 for the full control effect; nearly all actives have a fitted effect of over 40% in size
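Compounds were tested as concentration series (qHTS) against purified P. pyralis luciferase with luciferin and 10 uM ATP in 50 mM imidazole pH 7.2, 50 mM KCl, 7 mM MgCl2, 0.01% Tween 20, 0.05% BSA. Luminescence was read after 8 min at ambient temperature.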
Peg3 imprint = induces erasure of genomic imprints in mouse ES cells | mouse ES Peg3-LacZ reporter, beta-gal luminescence, 40 h | Potency, µM (doses to about 60.7 µM), for inactives: top-dose activity change, positive = activation, actives largely listed as activators | actives 0.02% (n = 110,000)
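Gelatin-coated wells received 300 freshly trypsinized female ES cells with a Peg3LacZ-Neo reporter on the maternal allele, then incubated 40 hours at 37C. BetaGlo was added for 5 minutes at room temperature before a single luminescence read.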
p53ts 32C kill = cytotoxicity in p53ts cells at permissive temperature. H1299-p53A138V at 32C, ATP luminescence viability, 24 h. Potency, µM (highest dose often 46.1 µM), for inactives: at the highest dose activity change, negative = cytotoxicity, actives largely listed as cytotoxic. actives 0.93% (n = 130,000);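 note: 0% = DMSO and -100% = full killing by reference compound; nearly all actives have a fitted effect of over 55% in size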
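H1299-p53 A138V cells (temperature-sensitive p53) exposed 24 h to up to 46 uM compound at 32C, where p53 is wild-type in conformation. Viability read as ATP luminescence and normalised to DMSO and 100 uM tamoxifen. AC50 fitted with the Hill equation.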
Active calls of the source: *; ? = inconclusive; · = no result given; [ ] = remark or other dose. Rows were chosen to be rich in hits. Some 3.4% of all compounds tested hit in one or more screens of this group. Calls come from the whole dose curve; as a rule, active = well fitted curve in the direction sought with a large enough effect; inconclusive = small, poorly fitted or top-dose-only effect, or another doubt; inactive = no such curve, though single readings can be large; an effect the other way counts as inactive or inconclusive. Potency is the fitted concentration of half-maximal effect.

SMILES	p53ts 39C kill	Tau filament bind	FLuc inh	Peg3 imprint	p53ts 32C kill
O=C(c1cccc(F)c1)N1CCC2(CC1)CCN(c1cccc(-c3ccccc3)c1)CC2	4.2%	25.1µM*	0.3%[11.4 µM]	·	-5.4%
CCOc1ccc(-n2nc(CO)c(C(=O)NCc3cccs3)n2)cc1	?	·	·	-14.7%[10.9 µM]	-17.5%
O=[N+]([O-])c1cc(Cl)cc2c1nc(NCCO)c1ccccc12	-12.1%[9.22 µM]	3.98µM*	2.4%[11.4 µM]	-4.6%[10.9 µM]	6.7%[9.22 µM]
CSC(=NC1CCCCC1)NS(=O)(=O)c1ccccc1	-3.3%	1.0%	1.0%	-11.8%	7.4%
COC(=O)C1C(=O)c2c([nH]c(C(=O)OC3CCCCC3)c2C)CC1C (configuration not stated)	-17.2%	49.0%	1µM*	-19.4%	-11.7%
O=C(/C=C\Nc1ccccn1)c1ccccc1	?	26.2%	3.16µM*	-83.3%	10µM*
COc1cc(-n2nc(C)c3c2OC(N)=C(C#N)C3c2ccccc2)c(Cl)c(Br)c1O (configuration not stated)	19.4%	25.1µM*	-0.5%	-18.5%	-26.9%
COc1cc(NC(=O)CC2C(=O)N(c3cccc(C)c3)C(=O)N2Cc2cccs2)cc(OC)c1 (configuration not stated)	-15.0%	·	·	-2.5%[10.9 µM]	1.8%
O=c1cc(-c2ccccc2)nc2cc(-c3ccc(F)cc3)[nH]n12	10µM*	·	·	-37.0%[10.9 µM]	-20.5%
O=C(O)c1cccc(COc2ccccc2Cl)c1	12.6µM*	5.1%	6.31µM*	-95.9%	10µM*
COc1ccc2c(c1)N(C[C@@H](C)CN(C)C)c1ccccc1S2	-9.4%[20.6 µM]	10µM*	7.5%[25.5 µM]	-7.6%[16.8 µM]	-7.6%[20.6 µM]
C=CCN1C(=O)CS/C1=C(\C#N)S(=O)(=O)c1ccc(C)cc1	5.7%	15.8µM*	0.2%	17.1%	-0.7%
COc1ccc(OC)c(CNC(=O)CCCn2c(=O)c3cccn3c3cccnc32)c1	-14.4%	·	·	-4.6%[10.9 µM]	-1.8%
O=c1cc(-c2ccccc2O)oc2c(O)c(O)ccc12	-16.2%	39.8µM*	-22.1%[11.4 µM]	2.4%	-11.0%
CC(=O)OC/C=C(\C)CC/C=C(\C)CC/C=C(\C)CC/C=C(\C)CC/C=C(\C)CC/C=C(\C)CC/C=C(\C)CC/C=C(\C)CCC=C(C)C	4.3%	·	·	1.1%	-1.5%
COc1cc(CNC(=O)CCCCCCC(C)C)ccc1O	-19.0%	23.0%	1.7%[11.4 µM]	-33.4%	-8.8%
COc1cccc(NC(=O)CSCn2nnc3c(=O)[nH]c(Cc4ccc(F)cc4)nc32)c1	-7.5%	·	·	-10.2%[10.9 µM]	4.9%
COc1cccc2c1Oc1ncccc1N(c1ccc(C(=O)NCc3ccccc3C)s1)C2	0.1%	·	·	-7.3%[10.9 µM]	6.5%
c1cc2c(cc1Nc1nc(-c3ccc4c(c3)OCO4)cs1)OCCO2	-16.7%	25.1µM*	12.6µM*	-10.1%	-18.6%
Nc1ccccc1C(=O)C[C@@H](N)C(=O)O	·	39.8µM*	0.5%[11.4 µM]	·	·
O=C1Nc2ccc(S(=O)(=O)N3CCOCC3)c3cccc1c23	4.9%	-2.2%	2.4%	-14.2%	1.6%
CC(C)(C)OC(=O)N1CCC(c2c(C(=O)NCCc3ccccc3)cnn2-c2ccc(F)cc2)CC1	0.4%	·	·	-8.2%[10.9 µM]	7.8%
CCCCCSc1nc2sc3c(c2c(=O)n1-c1ccc(OC)cc1)CCN(C(C)=O)C3	12.6µM*	·	·	-21.1%[10.9 µM]	?
Nc1ccc(-c2n[nH]c(=O)c3ccccc23)cc1N	8.2%	15.8µM*	-14.1%	-4.8%	19.4%
c1ccc(-c2noc(-c3ccc4ccccc4c3)n2)cc1	?	5.3%	1.26µM*	-36.2%	?
COc1cccc(-c2nc(-c3ccc(Br)o3)no2)c1	12.6µM*	·	·	-9.7%[10.9 µM]	?
COc1ccc(C(=O)Nc2cc(C)on2)cc1	6.31µM*	-3.4%[11.4 µM]	10µM*	-69.2%	7.94µM*
Cc1ccc2oc(=O)n(CCNC(=O)Nc3ccc(Cl)cc3)c2c1	-2.2%	·	·	-2.8%[10.9 µM]	2.4%
Cc1ccc(-c2csc3nnc(SCC(=O)Nc4cccc(C)n4)n23)cc1	-4.9%	20µM*	-0.6%	-8.6%	4.6%
Cn1c(-c2ccc(F)cc2)cnc1SCC(=O)N1CCCCC1	-17.6%	-7.2%	15.8µM*	-29.8%	-15.3%

Compound activity (PubChem)
